Only some compounds are listed: those with a hit (about 17% of all), similar ones and a draw of the others.
TGFb inhibitor = inhibitors of TGF-b signaling; AID 588855; Potency, µM (titrated, usually from 46.1 µM), without a hit: at the top dose activity, negative = inhibition, usual class: inhibitors; HepG2 CAGA-GFP TGF-b/SMAD3 reporter, GFP fluorescence, 18 h; TGF-beta stimulated, 500 pg/mL final; 410,000 compounds, 1.2% hits; also: % is scaled to controls: 0 for no effect and ±100 for the full control effect; nearly all actives have a fitted effect of over 65% in size
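Per well, imaged GFP fluorescence of HEPG2 CAGA-GFP cells gives the signal; cells get compound, then TGF-beta (500 pg/mL final), 18 h at 37 degrees C; %Activity versus -TGF-beta and +DMSO controls.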
HT1080 IDH1KD tx = HT-1080 IDH1 knockdown cell toxicity (counter line). 360,000 compounds, 2% hits. HT-1080 IDH1 knockdown viability, ATP luminescence, 48 h. Potency, µM (highest dose often 46.1 µM), without a hit: top-dose activity, negative = toxicity, most hits filed as cytotoxic;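 also: 0% = DMSO wells and -100% = cell-free medium wells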
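Assay cells: HT-1080 with IDH1 knockdown, 750 per well, RPMI/5% FBS. Exposure: 48 h at 37 °C following 2 h pre-incubation. Read: CellTiter-Glo luminescence; fitted concentration-response, curve class assigned.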
DT40 TDP1 CPT = DT40-hTDP1 cell growth loss with CPT; chicken DT40 Tdp1-/-;hTDP1 cells + 20 nM CPT, ATP luminescence, 48 h; Potency, µM (highest dose often 46.2 µM), for the others: at the highest dose activity change, negative = growth inhibition, actives largely listed as inhibitors; AID 686979; 420,000 compounds, 12% hits; also: % is scaled to controls: 0 for no effect and ±100 for the full control effect; nearly all actives have a fitted effect of over 55% in size
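Chicken DT40 Tdp1-/- cells stably complemented with human TDP1 were seeded at 400 cells/well in medium containing 20 nM camptothecin, exposed to pin-transferred compounds, and grown at 37 °C for at least 48 hr. Viability was read as ATP luminescence.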
HepG2 tox = counter-screen for TGF-b inhibitors: cytotoxicity in HepG2 cells; HepG2 CAGA-GFP viability, ATP luminescence, 18 h; Potency, µM (top dose mostly 46.1 µM), without a hit: at the highest dose activity change, negative = cytotoxicity, most hits filed as cytotoxic; 410,000 compounds, 0.76% hits; AID 588856
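HepG2 CAGA-GFP cells (1000/well, DMEM with 1% FBS) received compound, then TGF-beta at 500 pg/mL final, and were incubated 18 hours at 37 degrees C. Viability was read by CellTiter-Glo luminescence. Media-only wells were set as complete cell-killing and DMSO as no toxicity.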
DT40 TDP1 no CPT = qHTS for Inhibitors of human tyrosyl-DNA phosphodiesterase 1 (TDP1): qHTS in cells in absence of CPT; DT40 Tdp1-/- hTDP1 cells, no CPT, ATP luminescence, 48 h; Potency, µM (doses to about 46.2 µM), without a hit: at the highest dose activity change, negative = growth inhibition, actives largely listed as inhibitors; 420,000 compounds, 15% hits; AID 686978, 2013; also: % is scaled to controls: 0 for no effect and ±100 for the full control effect; nearly all actives have a fitted effect of over 55% in size
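DT40 Tdp1-/-;hTDP1 cells, no CPT (DMSO vehicle only), 400 cells/well; compounds pin-transferred; ≥48 hr, 37 °C; CellTiter-Glo 30 min RT dark, luminescence read.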
HT1080NT lethal = kills 2HG-producing HT-1080-NT fibrosarcoma cells | HT-1080-NT fibrosarcoma viability, CellTiter-Glo ATP luminescence, 48 h | Potency, µM (doses to about 46.1 µM), inactives show at the top dose activity, negative = less viability, hits mostly cytotoxic | 360,000 compounds, 1.6% hits | AID 686970;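 also: NT is the 2HG producing partner of a matched IDH1 knockdown line; 0% = DMSO-treated cells and -100% = media-only wells without cells; nearly all actives have a fitted effect of over 55% in size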
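Read-out is CellTiter-Glo luminescence after 10 minutes at room temperature, following 48 hours' compound treatment of HT-1080-NT cells (750 cells/well, RPMI, 5% FBS, 37 degrees C).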
* = called active by the depositor; ? = inconclusive; · = not tested or not shown; ! = not active in a repeat; [ ] = another dose, or the depositor's remark. Calls follow the shape of the dose curve; as a rule, active = well fitted curve in the direction sought with a large enough effect; inconclusive = small, poorly fitted or top-dose-only effect, or another doubt; inactive = no such curve, though single readings can be large; an effect the other way counts as inactive or inconclusive. Potency is read from the fitted curve at half-maximal effect.

SMILES	TGFb inhibitor	HT1080 IDH1KD tx	DT40 TDP1 CPT	HepG2 tox	DT40 TDP1 no CPT	HT1080NT lethal
COc1ccc(NC(=O)C2(C)CCN2Cc2ccc(OC(F)(F)F)cc2)cc1OC (configuration not stated)	-23.9%	-21.4%	23.1µM*	-20.0%	?	3.6%
CNS(=O)(=O)Cc1ccc2[nH]cc(CCN(C)C)c2c1	24.3%	-28.8%	5.8µM*!	1.8%	4.61µM*!	-20.4%
COc1ccc(Cl)cc1C(=O)Nc1ccc(NC(=O)C(C)C)cc1	-9.5%	?	18.4µM*	2.8%	18.4µM*	-16.6%
CC(C)c1nc2cccnc2n1C1CCN(C(=O)Cn2cccn2)CC1	·	·	-7.4%[9.04 µM]	·	-0.6%	·
Cc1cc(Nc2ccc([N+](=O)[O-])cc2)c2ccccc2n1	?	?	16.4µM*	-64.8%	18.4µM*	?
CCOc1cccc(C(=O)c2ccc(O)c(O)c2O)c1	·	·	-105.4%	·	?	·
CCOC(=O)C1CCCN(C(=O)COc2ccc(C(=O)c3ccc(F)cc3)cc2)C1 (configuration not stated)	-28.9%	-4.5%	18.4µM*	-16.9%	?	-2.7%
CCCCOC(=O)Cn1c(=O)c2c(nc(Br)n2Cc2ccccc2)n(C)c1=O	1.2%	-6.5%	?	-39.9%	?	-18.0%
Nc1[nH]c(=S)nc2nnsc12	-7.0%	·	11.2µM*	-7.0%	11.2µM*	·
CCc1ccc(C(=O)N2CCC(c3nc(-c4ccc(S(=O)(=O)N5CCCC5)cc4)no3)CC2)cc1	?	·	?	-9.2%	20.6µM*	·
CC(C)(C)OC(=O)N1CCN(C(=O)c2nc[nH]c2C(=O)N2CCN(c3ccccc3)CC2)CC1	-29.6%	12.5%	-3.9%	1.4%	5.8%	2.7%
COc1ccccc1/C=C/C(=O)OCC(=O)NCc1ccco1	-7.7%	15.8%	18.4µM*	-5.5%	?	13.9%
Cc1ccc(N2CCN(S(=O)(=O)c3cccc4ccccc34)CC2)cc1Cl	?	·	-26.4%	-52.8%	-21.0%	·
Cc1ccc(C)c(S(=O)(=O)N2CCN(C(=O)CSC(=S)N3CCCC3)CC2)c1	0.1%	-11.4%	-4.3%	-3.4%	-23.3%	-9.0%
Cc1cc(NCc2ccccc2)c2ccccc2n1	?	-21.0%	20.6µM*	-37.2%	20.6µM*	-14.8%
COc1cc(NC(=O)CCN2CCN(C/C=C/c3ccccc3)CC2)cc(OC)c1	?	-5.5%	?	-15.9%	20.6µM*	-6.6%
COc1cccc(/C=N/n2c(COc3ccccc3)n[nH]c2=S)c1OC	5.1%	0.0%	-6.6%	-10.6%	-26.9%	3.5%
CN(C)c1ccc(/C=C2\c3ccccc3-c3ccc(N(C)C)cc32)cc1	6.3%	·	-3.9%	3.7%	?	·
CC1CCCCC1NC(=O)c1ccc(-n2cncn2)cc1 (configuration not stated)	14.6%	0.0%	12.5%	-2.4%	-11.9%	8.5%
Cc1ccnc(NC(c2cccc(O)c2)c2ccc3ccc(C)nc3c2O)c1 (configuration not stated)	?	·	?	-27.1%	?	·
CC1=Nc2ccccc2/C1=C/c1nc(-c2ccc(C)s2)oc1O	-26.2%	-1.4%	?	-36.0%	?	1.9%
Cc1oc2ncn(C)c(=O)c2c1C(=O)NCCCN1CCCCC1C (configuration not stated)	-4.4%	·	5.1%	0.1%	-21.1%	·
Cc1ccc(N=C2NC(=O)CC(C(=O)Nc3cc(C(F)(F)F)ccc3Cl)S2)cc1 (configuration not stated)	0.0%	·	?	-41.3%	?	·
C=CC[C@H](CC(=O)N(CCO)Cc1ccccc1)C(=O)N[C@H](COC(=O)[C@@H](CC=C)CC(=O)OC(C)(C)C)Cc1c[nH]c2ccccc12	?	?	23.1µM*	-20.2%	16.4µM*	?
COc1ccc(Cn2c(CCC(=O)Nc3ccc(OC)c(Cl)c3)nc3cccnc32)cc1	?	·	-21.5%	-43.1%	?	·
SMILES	TGFb inhibitor	HT1080 IDH1KD tx	DT40 TDP1 CPT	HepG2 tox	DT40 TDP1 no CPT	HT1080NT lethal
CCOC(=O)C(C)NC(=O)C(NC(=O)C1CCC(CC)CC1)C(C)C (configuration not stated)	-10.9%	-1.2%	14.6µM*	1.6%	?	0.5%
Cc1cc(NC(=O)COC(=O)C2CC(=O)N(c3ccccc3Cl)C2)no1 (configuration not stated)	9.2%	-2.5%	7.7%	-4.8%	-18.7%	-2.3%
CCOC(=O)c1cc2c(=O)n3ccccc3nc2n(Cc2ccco2)c1=NC(=O)c1cccnc1	-4.0%	-2.7%	?	6.7%	?	1.7%
Cc1ccc(Sc2ccc(CN3CCCCC3)cc2[N+](=O)[O-])cc1	-20.7%	-4.0%	18.4µM*	-28.7%	?	-3.2%
Cc1ccccc1N1C(=O)c2sc3nc4c(c(=O)n3c2C1=O)CCC4	19.0%	?	5.8µM*	-14.5%	18.4µM*	?
Cn1c(Cc2cccc3ccccc23)nnc1SCC(=O)N1CCN(c2ccccc2)CC1	?	-9.5%	-22.5%	-17.3%	?	14.3%
Cc1ccc(C)c(N2CCN(CCCNC(=O)c3cnn(-c4ccccc4)c3C3CCN(C(=O)OC(C)(C)C)CC3)CC2)c1	0.0%	·	6.51µM*	-19.5%	4.61µM*	·
O=C(CCN1C(=O)/C(=C\c2ccccc2)SC1=S)NCCCN1CCOCC1	-8.5%	1.4%	?	-15.6%	?	-0.1%
COc1cc(C)c2ccccc2n1	-2.6%	·	-6.5%	12.0%	-0.7%	·
CCOc1ncccc1C(=O)Nc1cc(S(=O)(=O)N2CCCCC2)ccc1Cl	-3.3%	-6.5%	-21.4%	-25.6%	-25.0%	-3.4%
CCC(=O)OCc1cc(=O)oc2ccc3ccccc3c12	8.8%	-12.1%	-14.4%	-12.9%	?	-0.5%
CN(C(=O)CN1C(=O)/C(=C/c2ccccc2Cl)SC1=S)C1CCS(=O)(=O)C1 (configuration not stated)	-5.8%	18.0%	16.4µM*	-4.8%	?	12.4%

Source: PubChem (National Center for Advancing Translational Sciences (NCATS))
